Hits are enriched below; roughly 21% of the tested compounds scored in any of these assays.
IL1B secr inh: inflammasome signaling inhibition, IL-1 beta readout | THP-1 LPS/ATP IL-1B secretion, AlphaLISA, 16 h; stronger effect = lower value | 360,000 tested, 4.7% active | activity change, % at 57.5 µM; in the data active = activity change below about -50%; inconclusive = mostly about -30% to -49%; note: % is set by controls: 0 for no effect and ±100 for the full control effect
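Secreted IL-1B measured by AlphaLISA bead assay after 16 h compound exposure of THP-1 cells; compounds (final up to 57.5 uM) added 1 h before LPS (250 ng/mL) and ATP (1.25 mM) stimulation; lower signal means less secretion.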
DRD3 agonist: activates the human D3 dopamine receptor; D3R DiscoveRx beta-arrestin cells, luminescence, 90 min; max activation, %; 410,000 tested, 0.58% active; in the data active = max activation above about 30%; note: 0% is about no effect
Target sequence (P35462 whole entry, looked up): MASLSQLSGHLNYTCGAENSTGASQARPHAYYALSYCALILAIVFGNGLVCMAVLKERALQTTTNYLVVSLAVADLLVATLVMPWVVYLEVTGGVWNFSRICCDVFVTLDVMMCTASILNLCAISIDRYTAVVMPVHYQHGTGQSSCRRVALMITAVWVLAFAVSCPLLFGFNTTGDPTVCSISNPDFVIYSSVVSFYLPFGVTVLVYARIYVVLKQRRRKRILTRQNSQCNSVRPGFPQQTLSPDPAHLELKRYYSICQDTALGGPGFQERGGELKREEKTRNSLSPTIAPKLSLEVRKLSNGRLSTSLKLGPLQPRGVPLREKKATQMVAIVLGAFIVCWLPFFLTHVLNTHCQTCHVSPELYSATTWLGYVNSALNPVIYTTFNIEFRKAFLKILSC
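Agonist mode: compounds and dopamine controls were applied to plated cells for 90 min at 37 degrees C after an overnight attachment at 1500 cells/well. Luminescent read-out followed 30 - 60 minutes at room temperature with DiscoveRx detection reagent.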
DRD3 antagonist: D3 dopamine receptor (human) antagonism. P35462. max response, negative = inhibition, %. 360,000 tested, 2.5% active. AID 652054. D3R cells, DiscoveRx beta-arrestin luminescence, antagonist mode; stronger effect = lower value; in the data active = max response below about -50%; inconclusive = no clear call, values can overlap the other calls; note: % is set by controls: 0 for no effect and ±100 for the full control effect
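Cells expressing the human receptor were seeded at 1500 cells/well, incubated overnight at 37 degrees C in 5% CO2, then exposed to library compounds with dopamine controls for 90 minutes at 37 degrees C before luminescent detection.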
ClpP mod: qHTS Assay for Activators of ClpP. ATP-dependent Clp protease proteolytic subunit (Bacillus subtilis (strain 168)), P80244. purified B. subtilis ClpP, FRET peptide cleavage, 20 min. Potency, µM (series often up to 57.5 µM), without a hit: top-dose activity change, negative = active. 340,000 tested, 1.9% active. AID 651965, 2013; active = well fitted falling curve with a large enough effect; inconclusive = small, poorly fitted or top-dose-only effect; inactive = no such curve, though single readings can be large or run the other way; note: potency is the fitted concentration of half-maximal effect; the source files actives as falling curves though it sought activators and does not explain the sign; nearly all actives have a fitted effect of over 65% in size
Target sequence (P80244 whole entry, looked up): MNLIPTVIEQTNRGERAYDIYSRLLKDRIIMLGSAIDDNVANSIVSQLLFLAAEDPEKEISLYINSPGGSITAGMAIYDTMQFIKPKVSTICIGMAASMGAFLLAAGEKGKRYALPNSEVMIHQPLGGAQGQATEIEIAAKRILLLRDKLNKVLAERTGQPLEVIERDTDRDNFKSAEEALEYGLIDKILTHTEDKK
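Purified B. subtilis ClpP, 10 microg/mL final in Tris/HCl pH8 with KCl, BSA, glycerol and Tween-20, cleaved an Abz/nitrotyrosine-quenched decapeptide. Fluorescence (ex 320, em 430) was read at 0 and 20 min at room temperature. Delta was normalized to 5.8 microM ADEP and DMSO/no-enzyme controls.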
DT40 TDP1 CPT: DT40-hTDP1 cell growth loss with CPT; Potency, µM (titrated, usually from 46.2 µM), inactives show at the top dose activity change, negative = growth inhibition, most hits filed as inhibitors; AID 686979; 420,000 tested, 12% active; chicken DT40 Tdp1-/-;hTDP1 cells + 20 nM CPT, ATP luminescence, 48 h; note: potency is the fitted concentration of half-maximal effect; % is set by controls: 0 for no effect and ±100 for the full control effect; nearly all actives have a fitted effect of over 55% in size
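Chicken DT40 Tdp1-/- cells complemented with human TDP1, 400 cells/well, exposed to compounds plus 20 nM camptothecin for at least 48 h at 37 C; viability read as ATP content by CellTiter-Glo luminescence.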
DT40 TDP1 no CPT: qHTS for Inhibitors of human tyrosyl-DNA phosphodiesterase 1 (TDP1): qHTS in cells in absence of CPT; DT40 Tdp1-/- hTDP1 cells, no CPT, ATP luminescence, 48 h; Potency, µM (titrated, usually from 46.2 µM), for the others: top-dose activity change, negative = growth inhibition, usual class: inhibitors; 420,000 tested, 15% active; AID 686978, 2013; note: potency is the fitted concentration of half-maximal effect; % is set by controls: 0 for no effect and ±100 for the full control effect; nearly all actives have a fitted effect of over 55% in size
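Growth of hTDP1-complemented DT40 Tdp1-knockout cells is measured by ATP luminescence after at least 48 hr compound exposure at 37 °C, with DMSO substituting for the 20 nM CPT used in the parallel screen.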
Starred values were filed as active, the others as inactive; ? = inconclusive; / = no result given; ! = a repeat was not active. Unless noted, calls come from the whole dose curve; as a rule, active = well fitted inhibition curve with a large enough effect; inconclusive = small, poorly fitted or top-dose-only effect; inactive = flat fitted curve, though single readings scatter.

SMILES	IL1B secr inh	DRD3 agonist	DRD3 antagonist	ClpP mod	DT40 TDP1 CPT	DT40 TDP1 no CPT
O=C(NCc1ccco1)c1c(F)c(F)c(F)c(C(=O)NCc2ccco2)c1F	-131*	5	15	/	15%	5%
C/C(=N\NC(=S)NCCc1ccccc1)c1cccs1	37	-6	-12	-3%	5.2µM*	5.2µM*
CCOC(=O)C1CCCN(C(=O)COc2ccc(S(=O)(=O)N3CCOCC3)cc2)C1 (stereo not given)	-75*	-2	11	-3%	-8%	1%
Cc1ccc(OCCCCN2CCCC(C)C2)c([N+](=O)[O-])c1 (stereo not given)	-5	-18	-80*	/	18µM*	23µM*
CCc1ccc(-c2nc(CSCC(=O)N3CCN(c4ccccn4)CC3)c(C)o2)cc1	?	5	50	-15%	23µM*	18µM*
CCOC(=O)c1c(S(=O)(=O)N2CCCC(C(=O)Nc3cccc(C#N)c3)C2)c(C)n(C)c1C (stereo not given)	/	-12	/	-1%	?	?
O=C1C(=Cc2cccs2)C(=O)c2ccccc21	0	-8	-8	-3%	3%	-6%
O=C(OCC(=O)N1CCN(S(=O)(=O)c2ccc(Cl)cc2)CC1)c1ccc([N+](=O)[O-])o1	?	-1	-14	/	18µM*	?
CCN(C(=O)CSc1nnc(-c2cccs2)o1)C1CCS(=O)(=O)C1 (stereo not given)	34	0	7	/	-1%	4%
CC(C)C#Cc1ccc2c(c1)O[C@@H](CN(C)C(=O)c1cnccn1)[C@@H](C)CN([C@@H](C)CO)S2(=O)=O	-11	1	-16	0%	?	?
COC(=O)C12OCC34C(CC5C(C)=C(O)C(=O)CC5(C)C3C(O)C1O)OC(=O)C(OC(=O)C=C(C)C)C24 (stereo not given)	/	1	-7	1%	0.065µM*	0.15µM*
COc1ccc(-c2cc(OC(=O)c3ccccc3Cl)c3c(C)oc(C)c3c(=O)c2)cc1OC	/	-1	/	-1%	23µM*	?
O=C(O)c1ccc(CNCc2ccccc2Cl)s1	/	1	/	-9%	-4%	1%
Cc1cnc(SCc2ccccn2)nc1C1CCCN(C(=O)c2coc3c2C(=O)CCC3)C1 (stereo not given)	/	/	/	/	?	23µM*
CCOC(=O)C1(Cc2cccc(OC)c2)CCN(Cc2cccnc2)CC1	11	-17	-19	/	?	29µM*
COc1ccc(-c2nc(CS(=O)CC(=O)NC(C)CCc3ccccc3)c(C)o2)cc1OC (stereo not given)	-20	-2	-2	4%	?	?
COc1ccccc1CN1CC[C@@]2(CCCN(C(=O)c3cccc(F)c3)C2)C1	/	/	/	/	7%	-23%
COc1ccccc1-c1cccc(-c2nc(C(=O)Nc3nccs3)cc3c2[C@@H](CCO)N(C(C)=O)C3)c1	-7	-13	20	-6%	?	?
CCN(CC)CCCNC(=O)c1c(C)oc2ncn(CC(C)C)c(=O)c12	/	-6	/	-4%	8%	-4%
CCc1ccc(CNC(=O)c2ccc(Cn3c(=O)c4cccn4c4cccnc43)cc2)cc1	/	-2	/	15%	?	0.46µM*
CCC(NC(=O)c1[nH]c(C)c(C(C)=O)c1C)c1ccc(Br)cc1 (stereo not given)	?	-10	2	/	?	15µM*
COc1ccc(NC(=O)C23CCC(C)(C(=O)O2)C3(C)C)cc1 (stereo not given)	-21	-8	-29	-3%	-12%	-9%
CC(C)Oc1cccc(C(=O)NC(=S)Nc2ccc(Cl)c(C(=O)O)c2)c1	33	-1	-88*	6%	3%	-2%
CC(C)N(Cc1nccn1C)C(=O)c1cc(COc2ccc(F)cc2Cl)on1	-2	-9	-2	0%	15µM*	?
COc1ccc(CCN2CC(C(=O)NCCN3CCCC3=O)CCC2=O)cc1 (stereo not given)	9	-1	-6	1%	-12%	-7%
SMILES	IL1B secr inh	DRD3 agonist	DRD3 antagonist	ClpP mod	DT40 TDP1 CPT	DT40 TDP1 no CPT
CC(=O)c1ccc(NC(=S)N2CCCC(C(F)(F)F)C2)cc1 (stereo not given)	8	5	12	0%	7%	-5%
CC(C)Oc1ccc(C(=O)/C=C2/C(=O)Nc3ccccc32)cc1	-100*	-5	-17	1%	?	12µM*
Cc1cc(NC(=O)CSc2ccc(Cl)cc2)no1	-16	-4	-12	-1%	13µM*	16µM*
COc1cccc(CNC(=O)CN2C(=O)COc3ccc(S(=O)(=O)N4CCCCC4)cc32)c1	-12	2	-2	-4%	-26%	?
O=C(CS(=O)(=O)c1ccc(F)cc1)Nc1nnc(-c2cccs2)o1	3	-3	8	/	2%	1%
CC(CCc1ccccc1)NC(=O)CN1CCN(Cc2ccc(Cl)cc2)C1=O (stereo not given)	-2	-1	-9	0%	?	?
COc1ncccc1C(=O)NC1CCCc2c1cnn2-c1ccc(C)c(C)c1 (stereo not given)	-2	3	8	1%	16µM*	16µM*
CCc1ccc(NC(=O)Cn2c(=O)n(CCCCC(=O)NCCc3ccccc3)c(=O)c3ccccc32)cc1	/	-11	/	1%	-12%	-12%
COc1ccccc1NC(=O)c1ccc(NC(=O)C2COc3ccccc3O2)cc1 (stereo not given)	-55*	-3	-9	/	?	?
O=S1(=O)CC(N2CC=CC2)CN1Cc1cn(Cc2ccc(F)cc2)nn1 (stereo not given)	9	-3	-52*	0%	4%	-7%
COc1ccc2oc(=O)c(-c3nnc(N)s3)cc2c1	-84*	-3	2	/	1%	-27%
CCN(CC)c1ccc(NS(=O)(=O)c2cc(-c3onc(C)c3C)ccc2OC)c(C)c1	/	5	/	-1%	23µM*	?
COc1ccc(CC2(C)OC(c3ccc([N+](=O)[O-])cc3)=NN2C(C)=O)cc1 (stereo not given)	-8	-15	4	2%	?	?
Cc1nc(N2CCCC2)ncc1C(=O)Nc1ccc(F)cc1F	/	4	/	?	-11%	-8%
COc1ccc(-c2nc(CSc3nncn4c3cc3oc(C)cc34)c(C)o2)cc1	/	-8	/	-22%	?	?
CN(C)c1ccc(C(=O)/C=C/c2cccnc2)cc1	-16	-4	-27	1%	?	?
COc1ccccc1Cc1nc2ccccc2nc1SCC(=O)NCCc1ccccc1	/	2	/	1%	-16%	-22%

High-throughput results as filed in PubChem.
